Source: PubChem BioAssay (NCATS)
Records with an inconclusive call do not appear. Entries that show only a call come without a potency. Active and inactive are the calls of the source. Unless noted, the call rests on the fitted dose curve; in most records, active means well fitted curve in the direction sought with a large enough effect; inconclusive means small, poorly fitted or top-dose-only effect, or another doubt; inactive means no such curve, though single readings can be large; an effect the other way counts as inactive or inconclusive.

Tests used:
[1] = qHTS for Inhibitors of Cell Surface uPA Generation: Validation Assay (AID 493164);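 further: RAW 264.7 macrophage cells exposed to compound for 18 h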
Outline: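 ATP-Lite luminescence read-out: ATP remains high when uPA activity-dependent LF translocation into the cytoplasm is blocked. RAW 264.7 cells, 18 h compound exposure at 37 C; 7-point titration, 2.45 nM to 38.3 uM final.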

[2] = biological target: Galactokinase (Homo sapiens) (UniProt P51570); test: qHTS Validation Assay for Inhibitors of Human Galactokinase (GALK) (AID 493189)
Chain of Galactokinase (Homo sapiens) (P51570 whole entry, looked up): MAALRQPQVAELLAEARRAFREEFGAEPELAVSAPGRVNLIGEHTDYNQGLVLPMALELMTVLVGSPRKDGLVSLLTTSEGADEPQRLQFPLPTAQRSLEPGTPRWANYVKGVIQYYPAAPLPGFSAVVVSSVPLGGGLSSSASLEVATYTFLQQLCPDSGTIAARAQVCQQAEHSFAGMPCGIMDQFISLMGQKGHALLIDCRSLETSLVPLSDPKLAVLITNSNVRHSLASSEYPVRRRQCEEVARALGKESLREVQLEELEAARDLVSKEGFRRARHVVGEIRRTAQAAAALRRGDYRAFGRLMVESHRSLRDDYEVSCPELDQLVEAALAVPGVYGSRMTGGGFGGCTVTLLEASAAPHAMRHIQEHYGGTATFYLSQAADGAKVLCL
Outline: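 Enzyme activity is inferred from ATP consumption: human GALK phosphorylates galactose (100 uM) using 35 uM ATP for 1 h at room temperature, and luciferase-based Kinase-Glo Plus reports unconsumed ATP.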

[3] = Validation screen for small molecules that induce DNA re-replication in SW480 colon adenocarcinoma cells (AID 504364); further: potency means the concentration at half of the fitted maximal effect
Outline: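 Image-based DNA content read-out: Hoechst stain 40 min, total nuclear fluorescence intensity (ex 405 nm, em 500-530 nm) after 48 h compound exposure of 250 SW480 cells/well at 37 C, 5% CO2, versus DMSO vehicle.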

[4] = biological target: Peptidyl-prolyl cis-trans isomerase NIMA-interacting 1 (Homo sapiens) (UniProt Q13526); test: qHTS Validation Assay to Find Inhibitors of Pin1 (AID 504536; active means well fitted inhibition curve with a large enough effect in the polarisation, with a control signal flat, not every such curve was filed as active; the % refers to the polarisation; further: potency means the concentration at half of the fitted maximal effect)
Chain of Peptidyl-prolyl cis-trans isomerase NIMA-interacting 1 (Homo sapiens) (Q13526 whole entry, looked up): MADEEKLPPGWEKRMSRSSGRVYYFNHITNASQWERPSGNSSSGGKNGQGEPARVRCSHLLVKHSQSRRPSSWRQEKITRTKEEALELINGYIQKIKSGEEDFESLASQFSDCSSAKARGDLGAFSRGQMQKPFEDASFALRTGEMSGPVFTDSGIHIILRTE
Outline: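 Fluorescence polarization competition: compounds (titration) displace HiFluor-488-labeled Pin1-1b peptide from Pin1 (0.3 uM final) in pH 7.5 HEPES buffer with DTT, 10 min at room temperature; %Activity normalized to no-enzyme wells, curves fitted.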

[5] = biological target: Phosphoglycerate kinase, glycosomal (Trypanosoma brucei brucei) (UniProt P07378); test: qHTS Validation Assay to Find Inhibitors of Phosphoglycerate Kinase (AID 504547); further: potency means the concentration at half of the fitted maximal effect
Chain of Phosphoglycerate kinase, glycosomal (Trypanosoma brucei brucei) (P07378 whole entry, looked up): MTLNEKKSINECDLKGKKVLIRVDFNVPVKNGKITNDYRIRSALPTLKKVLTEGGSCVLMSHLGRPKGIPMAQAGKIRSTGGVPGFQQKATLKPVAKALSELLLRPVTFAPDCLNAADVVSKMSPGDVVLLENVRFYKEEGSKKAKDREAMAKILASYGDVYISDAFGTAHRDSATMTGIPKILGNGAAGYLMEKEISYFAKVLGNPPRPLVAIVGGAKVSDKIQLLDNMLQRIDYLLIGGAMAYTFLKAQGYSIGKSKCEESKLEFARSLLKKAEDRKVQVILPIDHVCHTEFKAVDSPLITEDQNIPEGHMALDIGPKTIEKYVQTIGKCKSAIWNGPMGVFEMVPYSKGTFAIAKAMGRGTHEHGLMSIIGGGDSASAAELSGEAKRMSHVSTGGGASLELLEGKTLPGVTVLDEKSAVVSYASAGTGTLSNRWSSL
Outline: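 In TEA buffer (100mM, pH 7.6) containing 5mM MgCl2 and 0.01% Tween-20, the GAPDH-coupled PGK reaction proceeded for 60 minutes at room temperature before a single luminescence reading using Kinase-Glo Plus.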

[6] = biological target: Ubiquitin carboxyl-terminal hydrolase 1 (Homo sapiens) (UniProt O94782); test: Inhibitors of USP1/UAF1: Pilot qHTS (AID 504865); further: nearly all actives have a fitted effect of over 35% in size; further: potency means the concentration at half of the fitted maximal effect
Chain of Ubiquitin carboxyl-terminal hydrolase 1 (Homo sapiens) (O94782 whole entry, looked up): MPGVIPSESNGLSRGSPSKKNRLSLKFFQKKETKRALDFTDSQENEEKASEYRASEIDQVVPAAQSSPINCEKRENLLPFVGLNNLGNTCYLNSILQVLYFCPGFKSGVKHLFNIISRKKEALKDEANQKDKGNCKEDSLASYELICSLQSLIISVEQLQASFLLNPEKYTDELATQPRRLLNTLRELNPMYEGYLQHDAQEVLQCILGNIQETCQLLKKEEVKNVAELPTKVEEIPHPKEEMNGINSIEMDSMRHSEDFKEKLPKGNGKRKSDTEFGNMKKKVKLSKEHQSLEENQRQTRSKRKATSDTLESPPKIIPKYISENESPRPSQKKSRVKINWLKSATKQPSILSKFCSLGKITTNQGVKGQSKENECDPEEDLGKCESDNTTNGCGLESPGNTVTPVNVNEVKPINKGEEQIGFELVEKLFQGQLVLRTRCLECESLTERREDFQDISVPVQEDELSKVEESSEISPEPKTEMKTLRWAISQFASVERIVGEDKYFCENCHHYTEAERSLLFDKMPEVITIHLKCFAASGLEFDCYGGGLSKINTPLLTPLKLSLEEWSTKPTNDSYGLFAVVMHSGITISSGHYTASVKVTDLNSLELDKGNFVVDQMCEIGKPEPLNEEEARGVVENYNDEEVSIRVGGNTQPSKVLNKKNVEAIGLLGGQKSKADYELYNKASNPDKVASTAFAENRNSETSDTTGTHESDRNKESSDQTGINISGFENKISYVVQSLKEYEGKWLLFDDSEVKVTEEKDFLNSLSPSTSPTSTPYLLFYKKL
Outline: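 Enzyme-free wells gave the negative control, while test wells held 1nM USP1/UAF1 preincubated with compound for 15 min at room temperature. Ub-Rho at 150nM final started the reaction, and fluorescence at 480/540 nm was recorded kinetically.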

[7] = qHTS for Inhibitors of ATXN expression: Validation of Cytotoxic Assay (AID 588349)
Outline: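 Cytotoxicity counter-screen: ATP-based luminescent viability (CellTiter Glo) after 72 hr exposure of HEK293 cells to a compound titration at 37 degrees C.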

[8] = qHTS for Inhibitors of ATXN expression: Validation (AID 588378); further: nearly all actives have a fitted effect of over 75% in size; further: potency means the concentration at half of the fitted maximal effect
Outline: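 After a 2 h attachment and 24 h compound incubation, HEK293-ATXN2-FFLuc wells are read for fluorescence at 405 nm excitation/525 nm emission as a viability measure, then for Bright-Glo luminescence reflecting ATXN2 expression.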

[9] = biological target: phosphoglycerate mutase (Leishmania major) (UniProt Q4Q090); test: qHTS Validation Assay to Find Inhibitors of Phosphoglycerate Mutase (AID 504548); conditions: Potency: inhibition qHTS; further: series mostly up to about 58 µM
Chain of phosphoglycerate mutase (Leishmania major) (Q4Q090 1-553): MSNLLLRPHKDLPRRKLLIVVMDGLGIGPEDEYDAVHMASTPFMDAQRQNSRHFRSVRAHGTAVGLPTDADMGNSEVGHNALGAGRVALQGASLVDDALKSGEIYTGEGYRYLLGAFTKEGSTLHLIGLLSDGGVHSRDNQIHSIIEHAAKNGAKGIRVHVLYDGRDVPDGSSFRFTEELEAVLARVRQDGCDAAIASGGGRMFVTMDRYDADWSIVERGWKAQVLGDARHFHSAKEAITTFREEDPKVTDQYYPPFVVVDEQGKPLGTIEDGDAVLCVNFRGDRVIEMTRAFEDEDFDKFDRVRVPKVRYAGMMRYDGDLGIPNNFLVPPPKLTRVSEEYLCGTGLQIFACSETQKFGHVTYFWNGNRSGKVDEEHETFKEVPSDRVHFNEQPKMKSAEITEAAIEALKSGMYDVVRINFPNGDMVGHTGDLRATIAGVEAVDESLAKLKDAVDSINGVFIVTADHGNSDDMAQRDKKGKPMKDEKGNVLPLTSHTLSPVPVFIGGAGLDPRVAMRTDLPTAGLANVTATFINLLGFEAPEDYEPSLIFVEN
Outline: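 Luminescent end-point read-out via Kinase-GloPlus after a 10-minute development. Reaction: 1.25nM Leishmania major PGAM with substrate and compound, 45 minutes at room temperature in TEA buffer (pH 7.6) with MgCl2 and Tween-20.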

[10] = Nrf2 qHTS screen for inhibitors: Validation (AID 493153; active means well fitted inhibition curve with a large enough effect in the main read-out, with a control signal flat, not every such curve was filed as active); conditions: Potency: luciferase luminescence; viability change: measured here: cytotoxicity max response
Outline: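 Concentration-response on A549 ARE_Fluc reporter cells exposed 18-24 h at 37 C, 5% CO2. Cytotoxicity read first by CellTiter-Fluor fluorescence (Ex 405/Em 525), then Nrf2 inhibition by BugLite luminescence after 15 min.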

Compound | outcome [1] | Potency [2] | Potency [3] | Potency [4] | Potency [5] | Potency [6] | Potency [7] | Potency [8] | Potency [9] | Potency [10] | viability change [10] [%]
CCN(CC)CCOC(=O)c1cc(Cl)c(N)cc1OC | inactive | inactive | inactive | inactive | inactive | inactive | inactive | inactive | – | – | –
NC(N)=[N+]1CCc2ccccc2C1 | inactive | inactive | inactive | inactive | inactive | inactive | inactive | inactive | inactive | – | –
O=c1[nH]c2cc(Cl)ccc2c(O)c1-c1ccc(Oc2ccccc2)cc1 | inactive | inactive | inactive | inactive | inactive | inactive | inactive | inactive | inactive | – | –
Nc1nc2[nH]c(=O)cnc2c(=O)[nH]1 | inactive | inactive | inactive | inactive | inactive | inactive | inactive | inactive | – | – | –
COc1ccccc1N1CCN(CCN(C(=O)c2ccc(F)cc2)c2ccccn2)CC1 | inactive | inactive | inactive | inactive | inactive | inactive | inactive | inactive | – | – | –
CCC1(O)CC2CN(CCc3c([nH]c4ccccc34)[C@@](C(=O)OC)(c3cc4c(cc3OC)N(C)C3[C@]45CCN4CC=C[C@@](CC)([C@@H](OC(C)=O)[C@]3(O)C(=O)OC)[C@H]45)C2)C1 (stereo partly drawn) | inactive | inactive | 0.0206 µM (active) | inactive | inactive | inactive | – | – | inactive | – | –
CC(C)NC[C@H](O)COc1cccc2ccccc12 | – | – | – | inactive | – | inactive | – | – | – | inactive | -4.73
N[C@@H](CCCC(=O)O)C(=O)O | inactive | inactive | inactive | inactive | inactive | inactive | inactive | inactive | inactive | – | –
CN1CCC2(CCN3CCc4c(oc5ccccc45)C3C2)N(C)C1=O (stereo not drawn) | inactive | inactive | inactive | inactive | inactive | inactive | inactive | inactive | inactive | – | –
Cc1cc2c(cc1Cl)N(C(=O)Nc1ccnc3ccccc13)CC2 | inactive | inactive | inactive | inactive | inactive | inactive | inactive | inactive | inactive | – | –
[N-]=[N+]=Nc1ccc(C(=O)CSC[C@H](NC(=O)CC[C@H](N)C(=O)O)C(=O)NCC(=O)O)cc1 | inactive | inactive | inactive | 23.9 µM (active) | – | 35.5 µM (active) | – | inactive | inactive | – | –
COc1ccc(NC(=O)c2ccc(-c3ccc(-c4noc(C)n4)cc3C)cc2)cc1N1CCN(C)CC1 | – | inactive | inactive | inactive | inactive | inactive | – | 22.4 µM (active) | – | inactive | -8.26
CCCCCC(O)CCCC(=O)O (stereo not drawn) | inactive | inactive | inactive | inactive | inactive | inactive | inactive | inactive | inactive | – | –
Clc1nccc2c1ccc1ccccc12 | inactive | inactive | inactive | inactive | inactive | inactive | inactive | inactive | inactive | – | –
CCCC(=O)NCCc1c2n(c3ccc(OC)cc13)CCCc1ccccc1-2 | inactive | inactive | inactive | inactive | inactive | – | – | – | inactive | – | –
C=C1C(=O)O[C@@H]2[C@H]3O[C@]3(C)CCC=C(C)CC[C@@H]12 | inactive | inactive | inactive | inactive | inactive | inactive | – | – | – | – | –
CC1CCN=C(N)S1 (stereo not drawn) | inactive | inactive | inactive | inactive | inactive | inactive | inactive | inactive | inactive | – | –
NC(N)=NC(N)=Nc1cccc(Cl)c1 | inactive | inactive | inactive | – | inactive | inactive | inactive | inactive | inactive | – | –
CCCn1c(=O)c2[nH]c(-c3ccc(S(=O)(=O)O)cc3)nc2n(CCC)c1=O | inactive | inactive | inactive | inactive | inactive | – | inactive | inactive | inactive | – | –
CCCc1c(OCCCOc2ccc(OCC(=O)O)cc2)ccc(C(C)=O)c1O | inactive | inactive | inactive | inactive | inactive | 79.4 µM (active) | – | inactive | inactive | – | –
CCCCCCCCCCCCCCC[C@H](O)[C@H](N)CO | – | inactive | inactive | inactive | inactive | 79.4 µM (active) | inactive | inactive | – | inactive | 2.23
O=C1NC(=O)c2cc(Nc3ccccc3)c(Nc3ccccc3)cc21 | inactive | inactive | inactive | inactive | inactive | – | inactive | – | inactive | – | –
COc1ccc2c(c1)c(CC(=O)O)c(C)n2C(=O)c1ccccc1 | inactive | inactive | inactive | inactive | inactive | inactive | inactive | inactive | inactive | – | –
CCCCCCCC/C=C\CCCCCCCC(=O)NCCc1ccc(O)c(O)c1 | inactive | inactive | inactive | inactive | inactive | – | – | 20 µM (active) | inactive | – | –
CC(C)(C)c1cc(/C=C(\C#N)C(N)=S)cc(C(C)(C)C)c1O | inactive | inactive | inactive | – | inactive | – | – | – | inactive | – | –
O=c1[nH]c2ccccc2c2ccccc12 | inactive | inactive | inactive | inactive | inactive | inactive | inactive | inactive | inactive | – | –
O=c1[nH]c(=S)[nH]c(-c2ccccc2)c1Cc1c(O)ccc2ccccc12 | – | – | – | inactive | inactive | – | inactive | inactive | inactive | – | –
O=c1cc(O)cc(/C=C/c2ccc(O)c(O)c2)o1 | inactive | inactive | inactive | – | 1.69 µM (active) | inactive | inactive | inactive | inactive | – | –
O=c1cc(-c2ccccc2F)[nH]c2cc3c(cc12)OCO3 | inactive | – | – | inactive | inactive | inactive | – | inactive | inactive | – | –
